# Assay results reported in PMC7819943, “Rice protein-binding microarrays: a tool to detect cis-acting elements near promoter regions in rice”.
# In all, about 68,000 sequences were measured (“fluorescence intensity (a.u.)”: median about 9,100, highest 2% from about 16,000 on). The sample as a whole holds a higher share of the highest values than the screen did.
# Biological target: OsWRKY34 (Oryza sativa, UniProt Q0JBA9 1-250)
# Assay: protein-binding microarray (RPBM); PBS, 2% BSA, 51.3 ng/ul salmon testes DNA, 50 uM zinc acetate, 200 nM TF, 25 C, 1 h; high values mean tight binding
# Settings: protein: recombinant; tags: N-terminal polyhistidine and DsRed monomer fusion (pET32a); label: CyDye5-dUTP incorporated in the synthesized complementary strand; 3' TTTTT single-stranded linker to array surface; dsDNA, one strand shown
# Summary of the method: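 Polyhistidine-tagged DsRed fusions of transcription factors, joined at the N-terminus, were expressed in E. coli BL21-CodonPlus and isolated on Ni–NTA. They were incubated at 200 nM for 1 h at 25 °C on a custom Agilent array, double-stranded and BSA-blocked, in PBS with 2% BSA, salmon testes DNA and 50 µM zinc acetate. The binding signal is per-feature fluorescence intensity (arbitrary units) read on an Axon 4000B scanner after washing.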
# Sequence of OsWRKY34 (Q0JBA9 entry or part of it): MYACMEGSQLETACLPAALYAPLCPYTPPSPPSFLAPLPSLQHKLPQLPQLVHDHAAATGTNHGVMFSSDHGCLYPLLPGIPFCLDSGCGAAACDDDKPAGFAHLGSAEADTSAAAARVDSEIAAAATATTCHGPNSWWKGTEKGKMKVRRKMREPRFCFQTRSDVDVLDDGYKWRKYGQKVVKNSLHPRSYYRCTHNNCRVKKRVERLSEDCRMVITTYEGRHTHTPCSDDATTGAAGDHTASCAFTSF
row,Sequence,binding signal
1,GTGGGAGAGGCCGGCCGAGGGGAGGAGAGGGGAGGGGTGCCGGAGTCACCTAGTGCAG,10700 fluorescence intensity (a.u.)
2,TTTCAAAATATTTGACTCCGTTGATTTTTTTAGCACATGTCGGAGTCACCTAGTGCAG,9070 fluorescence intensity (a.u.)
3,CAGCCCACCGCCGCATCCTCGCAACCACTGTCTCGCTCTCCGGAGTCACCTAGTGCAG,17000 fluorescence intensity (a.u.)
4,ATCCAATGGTATAATTTTTTTAGGGAAGGGTTTTTTTTTCCGGAGTCACCTAGTGCAG,12600 fluorescence intensity (a.u.)
5,ATCTTATGGTGTATTTTTTTTTTCTCCGGTGCAGGTTGGTCGGAGTCACCTAGTGCAG,8260 fluorescence intensity (a.u.)
6,TTTTTTTCTTTCCGTATCTTTTTCTTTTTTTGGTTTTTTACGGAGTCACCTAGTGCAG,8410 fluorescence intensity (a.u.)
7,TCTTGTTCATTTCTCTCTTGCTCCGGCTCGCCTCGCATCGCGGAGTCACCTAGTGCAG,8300 fluorescence intensity (a.u.)
8,GATTTGGGGATTTGGGGTTTGATTTAGGATGTGCATGCCACGGAGTCACCTAGTGCAG,21400 fluorescence intensity (a.u.)
9,GCTCTTTGGCCTGCTTCAGCCTTCAGCTTCTCCATGGTTTCGGAGTCACCTAGTGCAG,10700 fluorescence intensity (a.u.)
10,TCTCGGGCCGAAACGGTCAACGCGTTTACCGGTGGCATAACGGAGTCACCTAGTGCAG,17500 fluorescence intensity (a.u.)
11,AGGTGGTTGGTGAGGTTTGCTTTGCACGATCGAGTGAGGACGGAGTCACCTAGTGCAG,10500 fluorescence intensity (a.u.)
12,TCCACTTCCAACATCTACTATCTTTTCTCACGCTTTTTCCCGGAGTCACCTAGTGCAG,8630 fluorescence intensity (a.u.)
13,CTCATCCGAGTGGGTGGGCGGGGAGAGATCTAGGGCTTGCCGGAGTCACCTAGTGCAG,11700 fluorescence intensity (a.u.)
14,GAGGTTGTTTTGTCGTCTAGCAAGTGTGTGTCGGGTGGCGCGGAGTCACCTAGTGCAG,9220 fluorescence intensity (a.u.)
15,CTCGATTCTTCTGCAGCTGGGCGGGAGGGGAGGCGTGGCGCGGAGTCACCTAGTGCAG,18300 fluorescence intensity (a.u.)
16,ATCTTGGGAAGGCCGTTACTCACTCTAGACTTTACTCCTCCGGAGTCACCTAGTGCAG,8270 fluorescence intensity (a.u.)
17,GGTTTCGTTCGCGAGGAGGAGAGATCTGGTTGGGGAGATGCGGAGTCACCTAGTGCAG,9660 fluorescence intensity (a.u.)
18,AGTTTGTCATGGTCTAAAATATTACCCAGGTGTTCTTTGACGGAGTCACCTAGTGCAG,8760 fluorescence intensity (a.u.)
19,TGGTCGGGTGTTTTTGTGATTGATGGTTTTGGTAGACGGGCGGAGTCACCTAGTGCAG,11200 fluorescence intensity (a.u.)

row,Sequence,binding signal
1,AGGTTGCCAGCGTGTGGGGTGGGTTATTTTCGTGTGCGGGCGGAGTCACCTAGTGCAG,11100 fluorescence intensity (a.u.)
2,AAATTTAGGTGGAGGGGTGTGGGCGGTTTCGTGCAAAAATCGGAGTCACCTAGTGCAG,19100 fluorescence intensity (a.u.)
3,GTCACTCCTACTCCCGCCACCACCGGCCCAATGGCGCCCCCGGAGTCACCTAGTGCAG,9660 fluorescence intensity (a.u.)
4,TTGGTGCTGTTGGTGCGTGGGTGGTGGTATAATTTTCTTTCGGAGTCACCTAGTGCAG,11900 fluorescence intensity (a.u.)
5,ATTGTCCATGATGTTCTTCCTTTTCTTTTTCGTTGTCAAACGGAGTCACCTAGTGCAG,10300 fluorescence intensity (a.u.)
6,GTGGCCTTTGGGAGCGGTGACCTGCTGCTCCATCCTTCATCGGAGTCACCTAGTGCAG,9620 fluorescence intensity (a.u.)
7,ATATATATATATATATATATATATATATATATGTATGTATCGGAGTCACCTAGTGCAG,10100 fluorescence intensity (a.u.)
8,TTTCCGTACTAAATTTTGTTCATTCGTTTTATTTATTTTTCGGAGTCACCTAGTGCAG,17100 fluorescence intensity (a.u.)
9,CTCCCGTGTCCCATTTAAAACCTTCTTCTTCTTCTTCGCTCGGAGTCACCTAGTGCAG,8650 fluorescence intensity (a.u.)
10,GTCTCCGCCATCGTTGTCGCCGTCGCCTCGCGCCACCACGCGGAGTCACCTAGTGCAG,8230 fluorescence intensity (a.u.)
11,ACCTTCGGTGTACTTTTTCCTTAGTCTGCCGGCTTATTTACGGAGTCACCTAGTGCAG,9490 fluorescence intensity (a.u.)
12,ACACTCTGCTGCATCTCTTATCCCTTCATCTCGGTCTTAACGGAGTCACCTAGTGCAG,16600 fluorescence intensity (a.u.)
13,ACATCAACACACCATCACTCGCACAAAACACACTAATAAACGGAGTCACCTAGTGCAG,8440 fluorescence intensity (a.u.)
14,GGATTTTTGACGGGGTTTTGCAACGGACTTGACTTGTTTACGGAGTCACCTAGTGCAG,8320 fluorescence intensity (a.u.)
15,GGAACGGCCAGCGGCGGCGGCGGGTAGGGTGGGGTGGGGCCGGAGTCACCTAGTGCAG,21600 fluorescence intensity (a.u.)
16,TCCGGGCTGGGTGGGTGGGGTGGGGATGGAGCTTGCCTGGCGGAGTCACCTAGTGCAG,24100 fluorescence intensity (a.u.)
17,TCGTCGGTGGTGTGGGGAGGAGAAGATGGCCGGAGAGGAACGGAGTCACCTAGTGCAG,15000 fluorescence intensity (a.u.)
18,TCGCTGCTCTGCCCTTTTCCCTTTTTTTTTCTTTCTTCATCGGAGTCACCTAGTGCAG,10200 fluorescence intensity (a.u.)
19,GTGTGTGCATGCTGATAGCTTGGTCTCTTGAGGATAATTGCGGAGTCACCTAGTGCAG,9730 fluorescence intensity (a.u.)

row,Sequence,binding signal
1,ACGGTGGCGGGGATGTGGAGGGAGGTGCAGGGGTGCGGGGCGGAGTCACCTAGTGCAG,22600 fluorescence intensity (a.u.)
2,AGATTTTTTTGAACTTTCTGTCTGGGTCGGCTGTTTGTGTCGGAGTCACCTAGTGCAG,10500 fluorescence intensity (a.u.)
3,GGGAGTGTGGAGGTGTTGTGCTGCGGCGTGGGTGTGTTGGCGGAGTCACCTAGTGCAG,8640 fluorescence intensity (a.u.)
4,GGTCCATCACTCCAAGGTCAGTGCTTTTTTATTTACTCTACGGAGTCACCTAGTGCAG,14600 fluorescence intensity (a.u.)
5,AGCTTCTTTTTCTGTGATAGCAATACTGCCTCGAGGAGGACGGAGTCACCTAGTGCAG,8950 fluorescence intensity (a.u.)
6,CGCCCACCCACGCATCCATCCATCGATCGCAGCCAAATTCCGGAGTCACCTAGTGCAG,9430 fluorescence intensity (a.u.)
7,CATCGATCGCACTAGTGTCGCTCTCTGGAAGTAATAGCCTCGGAGTCACCTAGTGCAG,8110 fluorescence intensity (a.u.)
8,AACGATGACGACGTGTGCGCGCTGTTGTTTTTTTGTCCCACGGAGTCACCTAGTGCAG,19700 fluorescence intensity (a.u.)
9,ATCTCTGATCCGTCCAGTTGACCCAAAGCTAGAGTCTTTCCGGAGTCACCTAGTGCAG,10700 fluorescence intensity (a.u.)
10,GGTTGTAGGTGGAGGAGGAGGAGGGGCGGTTCCGGAGTTTCGGAGTCACCTAGTGCAG,22600 fluorescence intensity (a.u.)
11,TGATTTTTTGACAAACATTTGACCTTTCGTCTTATTTAAACGGAGTCACCTAGTGCAG,8620 fluorescence intensity (a.u.)
12,CTCTCCTCTCATCTCATCTCATCTCCAAGGCTGGTCTTTACGGAGTCACCTAGTGCAG,8320 fluorescence intensity (a.u.)
13,TGGATGGTACTCCCTCCTCTAAATGTTTGACGCCGTTGACCGGAGTCACCTAGTGCAG,14400 fluorescence intensity (a.u.)
14,CTATTTTATAAAATCTTTGTTTATGCATACCAGCTAAATTCGGAGTCACCTAGTGCAG,8800 fluorescence intensity (a.u.)
15,TACTCCGTACAAATTTTCTTCTGGATCCCACCTCTGCTCTCGGAGTCACCTAGTGCAG,9050 fluorescence intensity (a.u.)
16,GTTGTCTAGTGCTTGCTATTCTTCTACTAGTAGTATTATACGGAGTCACCTAGTGCAG,9570 fluorescence intensity (a.u.)
17,TTAACTTTTACTCTAATTTATTCTCCTGTACCTTTTTATACGGAGTCACCTAGTGCAG,8250 fluorescence intensity (a.u.)
18,TGAAGGGCGGGAGGGGCGTTGCGCGGGAGTGGCCGCGCGGCGGAGTCACCTAGTGCAG,8670 fluorescence intensity (a.u.)
19,TGACTTTTTAGTACGTGTTTGATCATTCGTCTTATTCAAACGGAGTCACCTAGTGCAG,10800 fluorescence intensity (a.u.)
